Laboratory results published in PubChem BioAssay.

How the values were obtained:
[1] = system: Botulinum neurotoxin type F light chain protease (Clostridium botulinum); assay: Botulinum neurotoxin type F light chain protease inhibition, multiplex microsphere flow cytometry, validation set (AID 588459); conditions: multiplex microsphere protease substrate cleavage assay, at 10 µM, hits give high values
[2] = biological target: Botulinum neurotoxin type A (Clostridium botulinum) (UniProt P0DPI0); assay: BoNT/A light chain protease inhibitors, biochemical, multiplex microsphere flow cytometry, validation set (AID 588460); conditions: at 10 µM, hits give high values
Chain of Botulinum neurotoxin type A (Clostridium botulinum) (P0DPI0 whole entry, looked up): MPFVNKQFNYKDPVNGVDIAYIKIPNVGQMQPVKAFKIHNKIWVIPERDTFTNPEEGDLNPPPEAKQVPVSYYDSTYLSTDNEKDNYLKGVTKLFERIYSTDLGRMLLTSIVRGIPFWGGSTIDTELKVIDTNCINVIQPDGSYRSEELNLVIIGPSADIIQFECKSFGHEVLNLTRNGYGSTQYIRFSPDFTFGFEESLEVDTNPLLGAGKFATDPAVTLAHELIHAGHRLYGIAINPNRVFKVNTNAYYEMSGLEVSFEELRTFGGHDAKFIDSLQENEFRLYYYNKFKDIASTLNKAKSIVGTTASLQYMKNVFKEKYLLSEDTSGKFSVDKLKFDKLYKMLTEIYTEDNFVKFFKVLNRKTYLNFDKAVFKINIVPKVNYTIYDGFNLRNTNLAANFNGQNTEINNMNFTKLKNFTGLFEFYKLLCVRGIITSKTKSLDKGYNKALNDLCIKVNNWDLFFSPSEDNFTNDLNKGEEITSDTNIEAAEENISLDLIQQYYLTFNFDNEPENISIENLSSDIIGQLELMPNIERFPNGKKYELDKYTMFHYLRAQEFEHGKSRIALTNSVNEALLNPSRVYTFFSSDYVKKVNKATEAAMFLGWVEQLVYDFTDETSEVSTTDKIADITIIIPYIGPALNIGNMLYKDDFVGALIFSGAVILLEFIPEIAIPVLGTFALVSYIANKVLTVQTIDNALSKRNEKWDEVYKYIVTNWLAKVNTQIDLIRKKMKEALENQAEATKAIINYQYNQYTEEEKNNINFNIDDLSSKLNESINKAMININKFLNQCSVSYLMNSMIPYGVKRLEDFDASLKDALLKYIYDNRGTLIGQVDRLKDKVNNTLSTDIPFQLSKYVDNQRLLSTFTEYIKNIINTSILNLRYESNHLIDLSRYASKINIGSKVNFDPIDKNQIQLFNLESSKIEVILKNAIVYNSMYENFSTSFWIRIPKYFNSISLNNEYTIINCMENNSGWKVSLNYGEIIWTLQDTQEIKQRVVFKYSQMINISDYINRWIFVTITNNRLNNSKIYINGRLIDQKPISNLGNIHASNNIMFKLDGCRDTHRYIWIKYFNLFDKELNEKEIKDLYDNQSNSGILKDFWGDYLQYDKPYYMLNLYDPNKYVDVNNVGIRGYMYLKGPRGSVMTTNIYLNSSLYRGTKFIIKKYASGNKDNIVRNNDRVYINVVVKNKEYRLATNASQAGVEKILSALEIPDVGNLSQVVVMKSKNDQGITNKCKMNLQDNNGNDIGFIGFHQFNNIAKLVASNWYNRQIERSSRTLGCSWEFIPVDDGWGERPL

[3] = biological target: Lethal factor (Bacillus anthracis) (UniProt P15917); assay: Lethal factor protease inhibitors, Bacillus anthracis, multiplex microsphere cleavage assay, validation set (AID 588461); conditions: flow cytometry, at 10 µM, hits give high values
Chain of Lethal factor (Bacillus anthracis) (P15917 whole entry, looked up): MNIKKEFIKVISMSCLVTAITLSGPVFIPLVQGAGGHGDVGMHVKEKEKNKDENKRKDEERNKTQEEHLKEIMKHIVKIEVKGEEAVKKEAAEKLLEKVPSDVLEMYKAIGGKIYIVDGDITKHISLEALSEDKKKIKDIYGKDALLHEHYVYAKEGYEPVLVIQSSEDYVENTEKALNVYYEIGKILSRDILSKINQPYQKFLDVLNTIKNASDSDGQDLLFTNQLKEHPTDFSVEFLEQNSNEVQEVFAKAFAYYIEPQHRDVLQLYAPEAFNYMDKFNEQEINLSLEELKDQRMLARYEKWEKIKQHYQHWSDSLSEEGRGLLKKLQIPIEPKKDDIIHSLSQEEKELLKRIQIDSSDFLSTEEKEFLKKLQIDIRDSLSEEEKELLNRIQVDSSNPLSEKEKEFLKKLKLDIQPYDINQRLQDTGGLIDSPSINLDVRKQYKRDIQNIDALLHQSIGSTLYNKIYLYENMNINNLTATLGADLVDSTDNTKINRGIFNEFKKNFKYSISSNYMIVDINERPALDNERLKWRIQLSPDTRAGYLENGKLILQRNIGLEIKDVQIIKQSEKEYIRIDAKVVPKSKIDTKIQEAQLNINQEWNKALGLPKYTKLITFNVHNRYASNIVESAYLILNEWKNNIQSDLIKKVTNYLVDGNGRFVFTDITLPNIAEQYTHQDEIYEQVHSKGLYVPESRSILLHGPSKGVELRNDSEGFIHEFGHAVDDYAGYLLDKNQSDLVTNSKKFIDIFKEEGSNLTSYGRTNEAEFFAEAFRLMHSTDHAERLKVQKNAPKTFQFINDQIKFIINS

Measured: inhibition

COc1ccc(C(=O)Nc2ccc(OC)c([N+](=O)[O-])c2)cc1Br
inactive: [1] 1.7% | [2] -0.3% | [3] 8.3%

COc1cccc(OCc2nnc(-c3cccs3)o2)c1
inactive: [1] 1.2% | [2] -0.7% | [3] 1.3%

O=C(Nc1ccc(C(=O)NC2CCCCC2)cc1)c1cccnc1
inactive: [1] 0.1% | [2] -1.5% | [3] -12.6%

O=C(COc1ccccc1)N1CCN(c2ccccc2)CC1
inactive: [1] -3.8% | [2] 0% | [3] -0.7%

C[C@]12CC[C@@H]3c4ccc(O)cc4CC[C@H]3[C@@H]1CC[C@@H]2O
inactive: [1] 3.3% | [2] 1.1% | [3] -1.3%

Cc1ccc2c(c1)C(O)(CC(=O)/C=C/C=C/c1ccccc1)C(=O)N2 (stereo not drawn)
inactive: [1] -1.2% | [2] -0.9% | [3] -8.4%

NC(=O)c1c(-c2ccccc2)oc2ccc(O)cc12
inactive: [1] -1.9% | [2] -0.3% | [3] -5.1%

CC(C)c1ccc(/C=C/C(=O)O)cc1
inactive: [1] 1.6% | [2] -0.1% | [3] 11%

Cc1coc2cc3oc(=O)c(CCC(=O)O)c(C)c3cc12
inactive: [1] 3.6% | [2] -2% | [3] -2.2%

NS(=O)(=O)c1cc2c(cc1Cl)NC(C1C[C@H]3C=C[C@@H]1C3)NS2(=O)=O (stereo partly drawn)
inactive: [1] 1.4% | [2] 1% | [3] -3.2%

O=[N+]([O-])c1ccc(O)c2ncccc12
inactive: [1] -1.5% | [2] -3.7% | [3] -2.8%
